Test [1] addresses Gonadotropin-releasing hormone receptor (Homo sapiens) (UniProt P30968). As to the kind of experiment: Human gonadotropin-releasing hormone receptor (GnRHR) small molecule agonists, calcium flux assay in GnRHR-HEK293 cells (AID 1920063). Also: nearly all actives have a fitted effect of over 35% in size. The method, boiled down:
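Tox21-format agonist screen using human GnRHR-expressing HEK293 cells and a fluorescent calcium dye; kinetic 3-min fluorescence reading after compound addition, 15-point concentration series run in triplicate.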

The nature of test [2]: G protein-coupled receptor (GPCR) small molecule agonists, calcium flux assay: HEK293 wild type cell line counter screen (AID 1920065). The method, boiled down: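 In this agonist-mode screen, ATP is the positive control and DMSO the vehicle. Cells grow 18 h before a 1 h dye incubation at 37 C; signal is taken at Ex/Em 480/540 over 3 min.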
Test [3] is described as follows: p53 small molecule agonists, cell-based qHTS assay with human liver microsomes (AID 1963577). The method, boiled down: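 p53RE-bla reporter cells were pre-incubated 5 h at 37 C, then treated with compounds plus human liver microsomes (0.5 mg/mL final) and NADPH (0.5 mg/mL final) for 16 h at 37 C. Beta-lactamase activity was read by LiveBLAzer fluorescence after 2 h at room temperature.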

Test [4] can be described thus: p53 small molecule agonists, cell-based qHTS assay with rat liver microsomes (AID 1963578). A digest of the protocol: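 p53RE-bla cells were exposed to compounds together with rat liver microsomes (0.5 mg/mL final) and NADPH (0.5 mg/mL final) for 16 h at 37 C, then read by LiveBLAzer beta-lactamase fluorescence after 2 h at room temperature.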
A short description of test [5]: p53 small molecule agonists, cell-based qHTS assay with human liver microsomes: qHTS cell viability counter screen (AID 1963579). Also: nearly all actives have a fitted effect of over 45% in size. Also: potency is read from the fitted curve at half-maximal effect. The method, boiled down:
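p53RE-bla cells (4,000/well) were pre-incubated 5 h at 37 C, then given compounds in DMSO plus human liver microsomes (0.5 mg/mL final) and NADPH (0.5 mg/mL final) for 16 h at 37 C. Viability was read by CellTiter-Glo luminescence.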
A general note: Quantitative high-throughput screening tests each substance at several concentrations.

The nature of test [6]: p53 small molecule agonists, cell-based qHTS assay with rat liver microsomes: qHTS cell viability counter screen (AID 1963580). Also: nearly all actives have a fitted effect of over 45% in size. Also: potency is read from the fitted curve at half-maximal effect. A digest of the protocol:
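In HCT-116 cells carrying a p53 response element-bla reporter, compounds were metabolically activated in situ by rat liver microsomes with NADPH over 16 h. Cell ATP content then served as the cytotoxicity measure.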

Test [7] is described as follows: p53 small molecule agonists, cell-based qHTS assay: qHTS cell viability counter screen (AID 1963581). Also: nearly all actives have a fitted effect of over 45% in size. The method, boiled down:
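Compounds are pinned onto HCT-116 p53RE-bla cells and left 16 h at 37 C. Following the reporter FRET read, ATP is quantified by CellTiter-Glo luminescence after 30 min at room temperature.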

For test [8], the target named is 5-hydroxytryptamine receptor 2A (Homo sapiens) (UniProt P28223). Nature of the test: 5-hydroxytryptamine receptor 2A (HTR2A) small molecule antagonists, cell-based qHTS assay (AID 1963586). Also: nearly all actives have a fitted effect of over 45% in size. Also: potency is read from the fitted curve at half-maximal effect. A digest of the protocol:
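Antagonist-mode intracellular calcium assay: DOI (4 nM) added after 5 min compound pre-incubation at room temperature to dye-loaded HTR2A-CHO cells. Fluorescence followed for 3 min, sampled every second.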

Test [9] shares this target. As to the kind of experiment: 5-hydroxytryptamine receptor 2A (HTR2A) small molecule agonists, cell-based qHTS assay (AID 1963587). Also: nearly all actives have a fitted effect of over 30% in size. A digest of the protocol: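 HTR2A-CHO cells, plated 18 h at 37 C/5% CO2, dye-loaded 1 h at 37 C; compounds in DMSO added by pin tool (agonist mode). Intracellular calcium flux read as kinetic fluorescence on FDSS over 2 min at 1 s intervals.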

Test [10] concerns the target Muscarinic acetylcholine receptor M1 (Homo sapiens) (UniProt P11229). Nature of the test: Cholinergic receptor muscarinic 1 (CHRM1) small molecule antagonists, cell-based qHTS assay (AID 1963588). Also: nearly all actives have a fitted effect of over 40% in size. Also: potency is read from the fitted curve at half-maximal effect. A digest of the protocol: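 CHRM1-CHO calcium-flux assay, antagonist mode. Cells were seeded 18 h, dye-loaded 1 h at 37 C and given compound for 5 min at RT, then acetylcholine was added at 50nM. FDSS fluorescence was read 3 min; 15 concentrations, three runs.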

Test [11] has the same target. As to the kind of experiment: Cholinergic receptor muscarinic 1 (CHRM1) small molecule agonists, cell-based qHTS assay (AID 1963589). Also: nearly all actives have a fitted effect of over 35% in size. The method, boiled down: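 Stable CHRM1-CHO cells (human receptor) were incubated 18 h, dye-loaded for 1 h at 37 C and exposed to test compounds for agonist activity, with calcium-dependent fluorescence followed kinetically.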
Test [12] in a line: cAMP Responsive Elements (CRE) small molecule agonists, cell-based qHTS assay (AID 1963590). A digest of the protocol:
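FRET-based beta-lactamase readout (LiveBLAzer B/G, 2 h RT) quantified CRE activation in HEK 293T CRE-bla cells after 3 h treatment with DMSO-dissolved compounds.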

Test [13] deals with Beta-2 adrenergic receptor (Homo sapiens) (UniProt P07550). Nature of the test: Adrenergic beta2 receptor (ADRB2) small molecule antagonists, cell-based qHTS assay (AID 1963592). Also: nearly all actives have a fitted effect of over 50% in size. Also: potency is read from the fitted curve at half-maximal effect. The method, boiled down: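 Cells (CHO, stable ADRB2 overexpression) incubated 18-20hr at 37C; compounds added from DMSO; agonist mix (1nM isoproterenol, 100uM IBMX, 25uM Ro-20-1724) added; 0.5hr RT; d2-cAMP and anti-cAMP-cryptate added; 1hr RT; 665/615 nm read.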
Sequence of Beta-2 adrenergic receptor (Homo sapiens) (P07550 whole entry, looked up): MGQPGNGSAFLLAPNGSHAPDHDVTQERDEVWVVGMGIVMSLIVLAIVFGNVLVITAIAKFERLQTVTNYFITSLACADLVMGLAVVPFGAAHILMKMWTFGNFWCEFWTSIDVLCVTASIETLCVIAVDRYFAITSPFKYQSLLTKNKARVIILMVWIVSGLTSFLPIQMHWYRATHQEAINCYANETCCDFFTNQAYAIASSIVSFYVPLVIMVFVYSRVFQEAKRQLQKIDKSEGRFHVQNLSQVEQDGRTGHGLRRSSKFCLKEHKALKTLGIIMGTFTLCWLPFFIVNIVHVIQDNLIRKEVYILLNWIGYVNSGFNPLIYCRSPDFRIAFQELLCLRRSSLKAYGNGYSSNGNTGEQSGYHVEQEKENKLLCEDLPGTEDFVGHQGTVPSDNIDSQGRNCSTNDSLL

Test [14] shares this target. Nature of the test: Adrenergic beta2 receptor (ADRB2) small molecule agonists, cell-based qHTS assay (AID 1963593).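 Also: CHO cells stably overexpressing human ADRB2.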 A digest of the protocol: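 CHO cells stably over-expressing ADRB2 were plated overnight at 37C, then dosed with compounds plus a stimulation mix containing 100uM IBMX and 25uM Ro-20-1724 for 0.5hr at room temperature. cAMP was measured by HTRF competition, 1hr.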

In test [15] the target is D(2) dopamine receptor (Homo sapiens) (UniProt P14416). As to the kind of experiment: Dopamine D2 receptor (DRD2) small molecule agonists, cell-based qHTS assay (AID 1963594). Also: nearly all actives have a fitted effect of over 35% in size. A digest of the protocol:
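HEK293 cells stably expressing DRD2 were cultured 24 h at 37 C, then given Ro20-1724 (0.1 mM final) and compounds for 10 min at room temperature. NKH477 (200nM) was then added for 30 min. cAMP was read by HTRF.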

The target is the same in test [16]. As to the kind of experiment: Dopamine D2 receptor (DRD2) small molecule antagonists, cell-based qHTS assay (AID 1963595; active = well fitted inhibition curve with a large enough effect in the signal ratio in the repeat runs, with a control signal flat; the % refers to the signal ratio). The method, boiled down:
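Stable D2 receptor HEK293 line, 24 h after seeding. Compound preincubated 10 min, then quinpirole (12 nM) with forskolin analogue NKH477 (200 nM), 30 min, room temperature. Detection by time-resolved FRET of cAMP.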

Test [17] concerns the target KiSS-1 receptor (Homo sapiens) (UniProt Q969F8). Nature of the test: Human kisspeptin (KISS1R) small molecule agonists, calcium flux assay in KISS1R-HEK293 cells (AID 1920064; active = well fitted activation curve with a large enough effect in the repeat runs). The method, boiled down:
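Intracellular calcium mobilization in KISS1R-HEK293 cells was recorded by fluorescence (Ex/Em 480/540) for 3 min following compound addition to cells pre-loaded 1 h with calcium dye.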
For orientation: Calcium assays in cells follow changes in intracellular calcium, usually with a dye or a luminescent sensor.

A short description of test [18]: p53 small molecule agonists, cell-based qHTS assay (AID 1963582; active = well fitted activation curve with a large enough effect in the signal ratio in the repeat runs, not every such curve was filed as active; the % refers to the signal ratio). The method, boiled down:
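Agonist activity was scored from beta-lactamase FRET fluorescence in p53RE-bla cells treated 16 h at 37 C with compounds in DMSO, substrate incubation being 2 h at room temperature.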

Test [19] can be described thus: cAMP Responsive Elements (CRE) small molecule antagonists, cell-based qHTS assay (AID 1963591; active = well fitted inhibition curve with a large enough effect in the signal ratio in the repeat runs, not every such curve was filed as active; the % refers to the signal ratio). A digest of the protocol:
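qHTS in CRE-bla HEK 293T cells: compound in DMSO, then 0.25 uM NKH477 (final), 3 h at 37 °C/5% CO2; beta-lactamase FRET read-out after 2 h substrate incubation.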

Inconclusive results are not listed. Calls of active or inactive are those of the source. Unless noted, calls follow the shape of the full dose curve.

Data on nine compounds can be found in PubChem BioAssay (Tox21).

Sequence of 5-hydroxytryptamine receptor 2A (Homo sapiens) (P28223 whole entry, looked up): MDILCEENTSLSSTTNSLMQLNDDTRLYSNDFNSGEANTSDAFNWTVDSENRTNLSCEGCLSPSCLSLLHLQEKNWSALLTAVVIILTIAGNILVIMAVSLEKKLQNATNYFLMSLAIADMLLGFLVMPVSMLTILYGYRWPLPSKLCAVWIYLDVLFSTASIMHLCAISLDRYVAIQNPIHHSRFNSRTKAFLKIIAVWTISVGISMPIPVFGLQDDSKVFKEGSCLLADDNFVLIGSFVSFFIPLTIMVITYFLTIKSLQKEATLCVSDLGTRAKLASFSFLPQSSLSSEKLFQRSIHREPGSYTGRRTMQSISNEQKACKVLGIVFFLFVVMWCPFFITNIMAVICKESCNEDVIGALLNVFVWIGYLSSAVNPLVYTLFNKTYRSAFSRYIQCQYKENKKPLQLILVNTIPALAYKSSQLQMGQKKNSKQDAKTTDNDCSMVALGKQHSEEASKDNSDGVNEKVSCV
Sequence of KiSS-1 receptor (Homo sapiens) (Q969F8 whole entry, looked up): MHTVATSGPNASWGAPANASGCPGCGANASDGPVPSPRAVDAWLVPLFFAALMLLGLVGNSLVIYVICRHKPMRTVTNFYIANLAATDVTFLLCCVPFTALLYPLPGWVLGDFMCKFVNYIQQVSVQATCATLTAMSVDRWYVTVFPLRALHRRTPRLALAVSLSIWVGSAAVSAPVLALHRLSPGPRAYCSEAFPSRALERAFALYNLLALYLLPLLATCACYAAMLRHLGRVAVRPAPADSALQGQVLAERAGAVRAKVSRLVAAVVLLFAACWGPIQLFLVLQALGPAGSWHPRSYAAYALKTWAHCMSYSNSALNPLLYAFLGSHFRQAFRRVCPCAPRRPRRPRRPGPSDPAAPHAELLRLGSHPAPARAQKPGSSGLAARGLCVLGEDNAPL
Sequence of D(2) dopamine receptor (Homo sapiens) (P14416 whole entry, looked up): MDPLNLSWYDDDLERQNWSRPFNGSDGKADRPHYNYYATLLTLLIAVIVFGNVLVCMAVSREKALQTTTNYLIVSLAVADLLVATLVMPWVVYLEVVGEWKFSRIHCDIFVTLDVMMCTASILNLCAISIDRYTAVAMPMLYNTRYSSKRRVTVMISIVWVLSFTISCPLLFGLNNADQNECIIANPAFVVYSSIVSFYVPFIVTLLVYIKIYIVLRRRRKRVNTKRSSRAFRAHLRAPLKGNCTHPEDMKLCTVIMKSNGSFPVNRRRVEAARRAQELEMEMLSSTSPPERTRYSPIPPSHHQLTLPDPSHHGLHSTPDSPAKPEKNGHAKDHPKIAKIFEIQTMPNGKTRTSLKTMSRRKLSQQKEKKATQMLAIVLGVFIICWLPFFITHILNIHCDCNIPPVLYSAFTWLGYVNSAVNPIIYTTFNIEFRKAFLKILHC
Sequence of Muscarinic acetylcholine receptor M1 (Homo sapiens) (P11229 whole entry, looked up): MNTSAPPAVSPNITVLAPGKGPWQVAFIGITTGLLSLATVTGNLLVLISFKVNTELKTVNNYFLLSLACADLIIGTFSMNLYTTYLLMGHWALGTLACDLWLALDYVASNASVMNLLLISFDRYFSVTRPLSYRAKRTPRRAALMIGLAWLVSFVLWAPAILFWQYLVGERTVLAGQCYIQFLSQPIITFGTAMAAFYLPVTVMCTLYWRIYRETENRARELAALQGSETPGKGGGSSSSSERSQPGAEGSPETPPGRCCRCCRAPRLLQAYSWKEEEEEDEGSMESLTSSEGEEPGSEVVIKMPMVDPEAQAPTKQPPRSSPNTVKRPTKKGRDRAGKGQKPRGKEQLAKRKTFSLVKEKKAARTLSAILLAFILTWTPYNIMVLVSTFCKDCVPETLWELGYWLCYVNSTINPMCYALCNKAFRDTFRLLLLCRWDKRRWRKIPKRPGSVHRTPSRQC
Sequence of Gonadotropin-releasing hormone receptor (Homo sapiens) (P30968 whole entry, looked up): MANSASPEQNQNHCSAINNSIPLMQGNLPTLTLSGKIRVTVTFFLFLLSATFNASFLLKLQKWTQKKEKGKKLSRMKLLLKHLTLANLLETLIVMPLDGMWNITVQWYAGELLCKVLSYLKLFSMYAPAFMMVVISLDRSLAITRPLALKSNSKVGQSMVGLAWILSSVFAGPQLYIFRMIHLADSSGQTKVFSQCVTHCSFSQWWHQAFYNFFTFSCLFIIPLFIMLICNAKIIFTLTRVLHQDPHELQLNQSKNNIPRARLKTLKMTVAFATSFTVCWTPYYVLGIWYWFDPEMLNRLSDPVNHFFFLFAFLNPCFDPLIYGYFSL

Consider `CCCCOC(=O)CC#N`, for which the Potency result in test [1], in [2], in test [3], in test [4], in test [6] and in test [7] was “inactive” throughout. Besides, the Potency result in [8], in test [9], in [10], in [11], in [12] and in [13] was “inactive” in each case. The Potency result in [14], in test [15] and in test [16] was “inactive” each time. The Potency in [5] is 17 µM (active).
`COc1cc(C)nc(-n2nc(C)cc2OC)n1`: the Potency result in test [17], in [2], in test [3], in [4], in [5] and in [6] was “inactive” in each case. In addition, the Potency result in test [7], in test [18], in [8], in [9], in test [10] and in test [11] was “inactive” in each case. In addition, the Potency result in [12], in test [13] and in [16] was “inactive” in each case.
On to `CN(C)CCCN1c2ccccc2CCc2ccccc21`, for which the Potency entry in [1], in test [2], in test [9], in test [11], in [12] and in test [19] was “inactive” in each case. In addition, the Potency entry in test [15] is “inactive”.
In the case of `O=S(c1cc(Cl)cc(Cl)c1O)c1cc(Cl)cc(Cl)c1O`, the Potency result in [1], in test [2], in [3], in test [4], in test [5] and in test [6] was “inactive” in each case. The Potency entry in test [9], in test [10], in [11], in [19], in [13] and in test [15] was “inactive” each time. Besides, the Potency entry in test [16] was “inactive”.
With `CN1CCN(CCC(=O)N2c3ccccc3Sc3ccc(C(F)(F)F)cc32)CC1`, the Potency entry in [17], in [2], in [3], in [4], in test [6] and in test [11] was “inactive” throughout. Moreover, the Potency entry in test [15] was “inactive”. Further, the Potency in test [8] is 4.1 µM (active); in test [10], 0.146 µM (active); in test [13], 29.8 µM (active).
Take `CCCCC(CC)COP(=O)(O)O` (stereo not drawn): the Potency entry in [1], in test [2], in test [3], in test [5], in test [7] and in test [8] was “inactive” each time. For the same compound, the Potency result in [9], in [11], in [12], in [19], in test [13] and in test [15] was “inactive” in each case. The Potency entry in test [16] is “inactive”.
On to `COc1ccc2ccccc2c1`, for which the Potency in test [8] was 33.4 µM (active). Besides, the Potency entry in test [9], in [10], in test [11], in test [13], in [14] and in test [15] was “inactive” throughout. Further, the Potency entry in [16] was “inactive”.
`CCN(Cc1cccc(S(=O)(=O)O)c1)c1ccc(C(=C2C=CC(=[N+](CC)Cc3cccc(S(=O)(=O)O)c3)C=C2)c2ccccc2S(=O)(=O)[O-])cc1`: the Potency result in test [17], in test [2], in test [3], in [4], in test [18] and in [8] was “inactive” each time. Moreover, the Potency entry in [9], in test [11] and in test [19] was “inactive” each time. Also, the Potency in [6] is 20.5 µM (active).
Consider `O=Cc1ccc(Cl)c([N+](=O)[O-])c1`, for which the Potency entry in test [17], in test [2], in test [3], in test [4], in test [5] and in test [7] was “inactive” throughout. Besides, the Potency result in test [8], in test [10], in test [11], in test [13] and in test [16] was “inactive” throughout.
